# Compound activity deposited in PubChem BioAssay by several laboratories.
# EBV LMP1 NFkB: reduces LMP1-driven NF-kappaB luciferase signal. actives 0.69% (n = 350,000). LMP1-induced NF-kappaB luciferase reporter cells, luminescence. inhibition, % at 12.5 µM; in the data active = inhibition above about 41%; inconclusive = no clear call, values can overlap the other calls;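 note: 0% = neutral control wells and 100% = reference inhibitor control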
# EWS-Fli inh: blocks EWS/Fli oncoprotein-driven transcription; A673 NR0B1-luciferase reporter, viability-normalised; inhibition, % at 12.6 µM; actives 0.67% (n = 350,000); AID 651661;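 active = mean inhibition of at least 50% after viability correction, with every replicate also passing that limit; inconclusive = mean reaches 50% but only one of two replicates passes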;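 note: firefly luciferase signal divided by Alamar Blue viability fluorescence both relative to DMSO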
# TROY NFkB inh: inhibitors of TROY-dependent NF-kB signaling; Q293 LMP1-TROYcd NF-kB luciferase reporter, 4 h; inhibition, % at 10 µM; actives 0.98% (n = 360,000);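 active = compounds whose plate-normalised and pattern-corrected inhibition of the luciferase reporter signal at the single screening dose is 50% or more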
# TWEAK Fn14 block: inhibitors of TWEAK-Fn14 interaction signaling | TWEAK-stimulated Fn14 reporter cells, luciferase luminescence, 8 h | inhibition, % at 10 µM | actives 2% (n = 360,000) | AID 1159606; in the data active = inhibition above about 50%
# LGR2 inh: inhibitors of bursicon-induced Drosophila LGR2 receptor cAMP signaling. actives 0.35% (n = 380,000). inhibition, % at 9.99 µM. HEK293 LGR2, CRE-luciferase, bursicon-stimulated, 4 h;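 active = drop in luminescence signal, shown as inhibition above about 50% in the replicate tests, limit read from the data, passing the limit was not always enough; inconclusive = probably only some replicates passing the limit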;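 note: agonist challenge used bursicon conditioned medium at about half maximal strength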
# The depositor's hits bear a star; ? = inconclusive; . = not tested or not shown. Most compounds without a hit are left out; they make up all but 2.5% or so of the library.
SMILES,EBV LMP1 NFkB,EWS-Fli inh,TROY NFkB inh,TWEAK Fn14 block,LGR2 inh
C[C@H](O)C#Cc1cnc2c(c1)C(=O)N([C@H](C)CO)C[C@H](C)[C@@H](CN(C)CC1CCCC1)O2,.,-76,.,.,-6
O=C(Nc1ccc2c(c1)[C@H]1C[C@H](CC(=O)N3CCOCC3)O[C@@H](CO)[C@H]1O2)C1CCC1,.,-6,.,.,12
COc1cc([N+](=O)[O-])cc(/C=C2/SC(=S)N(Cc3ccccc3)C2=O)c1O,21,8,48,70*,27
O=C(O)c1ccc(N/N=C/c2cccc(C(F)(F)F)c2)cc1,-31,-83,25,0,-104
CCCC#Cc1cnc2c(c1)C(=O)N([C@@H](C)CO)C[C@@H](C)[C@@H](CN(C)C(=O)C1CCCCC1)O2,.,-3,.,.,-4
CCOC(=O)C1=C(CC)Nc2ccccc2N=C1NC(=O)Nc1ccc(Cl)c(Cl)c1,39,.,53*,73*,32
Cn1c(NCc2ccco2)nc2c1c(=O)n(Cc1ccc(Cl)c(Cl)c1)c(=O)n2C,19,.,29,50*,.
COc1ccc(S(=O)(=O)N2CCN(CC(=O)Nc3ccc(F)c(F)c3)CC2)cc1,-10,.,-15,-11,-11
COc1ccc(-c2nn(-c3ccccc3)cc2/C=C(\C#N)C(N)=O)cc1[N+](=O)[O-],6,-9,-1,8,20
C[C@@H]1CN([C@H](C)CO)C(=O)c2cccc(NS(=O)(=O)c3ccc(F)cc3)c2O[C@@H]1CN(C)C(=O)Nc1cccc2ccccc12,.,1,.,.,3
CCOc1ccc(/C=C/C(=O)Nc2ccc(C(N)=O)cc2)cc1OC,9,.,6,-9,-2
O=C(C[C@@H]1C[C@H]2c3cc(NS(=O)(=O)c4ccc(F)cc4)ccc3O[C@H]2[C@H](CO)O1)NCc1ccc(Oc2ccccc2)cc1,.,59*,.,.,.
COc1ccc(S(=O)(=O)N(C)C[C@H]2OCCCC[C@H](C)Oc3ccc(NC(=O)Nc4c(C)noc4C)cc3C(=O)N([C@H](C)CO)C[C@H]2C)cc1,.,-9,.,.,1
COc1ccc2cc3c(N)nn(C(=O)c4ccc(Cl)c([N+](=O)[O-])c4)c3nc2c1,19,-4,22,55*,.
CC(=NNC(=O)c1ccncc1)c1ccccc1O,27,4,-15,-40,-8
Cc1cccc[n+]1CC(=O)/C=C1\N(C)c2ccccc2C1(C)C,18,75*,15,28,-15
CC(C)(C)C(=O)Nc1nnc(SCC(=O)Nc2ccc3c(c2)OCO3)s1,46*,.,9,27,8
COc1cc(OC)c2c(-c3cccc(-c4ccc(O)cc4)c3)cc(=O)oc2c1,8,53*,25,38,17
Cc1ccc(C(C(=O)NC2CCCCC2)N(Cc2cccnc2)C(=O)c2csnn2)cc1 (configuration not stated),-13,-1,11,92*,-5
COc1ccc(C(=O)NCCn2cc(SCC(N)=O)c3ccccc32)cc1,-8,-16,63*,51*,3
CSCC[C@H](NC(=O)OC(C)(C)C)C(=O)N/N=C/c1cccc2nccnc12,-1,4,17,93*,14
COc1cc(NC(=O)c2cc(-c3ccccc3)nc3c2cnn3C(C)C)cc(OC)c1OC,2,.,23,55*,.
CCN(CC(=O)Nc1ccc(OC)c(OC)c1)CC(=O)Nc1ccccc1C(F)(F)F,-6,3,-1,-17,1
O=C(C[C@H]1C=C[C@@H](NS(=O)(=O)c2ccccc2)[C@H](CO)O1)NCc1ccc(Cl)c(Cl)c1,.,-3,.,.,2
Oc1c(Cl)cc(CN2CCOCC2)c2cccnc12,7,37,-14,13,23
SMILES,EBV LMP1 NFkB,EWS-Fli inh,TROY NFkB inh,TWEAK Fn14 block,LGR2 inh
Cc1ccc(NC(=O)Cn2ncc(Cl)c(Cl)c2=O)cc1S(=O)(=O)N1CCCCC1,-12,?,84*,86*,6
C[C@H](CO)N1C[C@H](C)[C@H](CN(C)Cc2ccc(Oc3ccccc3)cc2)Oc2ccc(NC(=O)CCN3CCOCC3)cc2CC1=O,.,6,.,.,19
CCCc1nnc(NC(=O)C(=O)NCCN(CC)CC)s1,-2,-17,54*,19,.
CC(C)(C)c1ccc(OCCOc2ccc(C(C)(C)C)cc2NC=O)c(NC=O)c1,9,15,51*,26,7
COc1ccc(C(C)=O)cc1CC1(C)C(=O)Nc2ccc(-c3ccccc3OC)cc21 (configuration not stated),.,-3,11,0,13
CN1CCN(c2ccc(NC(=O)N3CCc4ccccc43)cc2)CC1,60*,62*,77*,95*,60*
O=C(c1ccccn1)N1CC[C@H]2[C@H](CO)Nc3ccc(-c4ccccc4)cc3[C@H]21,.,-6,.,.,-13
Cc1cc(C)c(C(CC(=O)c2cccs2)C(C#N)C#N)c(C)c1 (configuration not stated),-47,-102,-24,66*,.
CN=c1scc(C)n1/N=C/c1ccc(O)c(O)c1O,4,.,-48,21,.
COc1ccc(C2C(Oc3ccccc3)C(=O)N2c2cc(C)ccc2C)cc1OC (configuration not stated),1,.,-8,-14,22
Cc1ccc(NC(=O)Nc2cccnc2)cc1NC(=O)Nc1cccnc1,2,0,9,58*,27
O=C(CN1C(=O)c2ccccc2C1=O)c1ccc(F)cc1,8,-12,3,-2,-4
Cc1cccc(NS(=O)(=O)c2ccc(-c3cnc(C4CC4)o3)cc2)c1C,8,.,58*,31,-5
N#CC(C#N)=C(Nc1ccc(F)cc1)SCc1cccc(F)c1,18,.,53*,49,53*
Clc1ccc(-n2ncc3c(N4CCCCCC4)ncnc32)cc1,41*,80*,92*,105*,96*
C[C@H](CO)N1C[C@H](C)[C@H](CN(C)Cc2ccc3c(c2)OCO3)Oc2ccc(NS(=O)(=O)c3ccc(F)cc3)cc2C1=O,.,26,.,.,-18
COc1ccc(CN(C)C[C@@H]2OCCCC[C@@H](C)Oc3ccc(NS(C)(=O)=O)cc3C(=O)N([C@@H](C)CO)C[C@@H]2C)cc1,.,-1,.,.,11
C[C@@H]1CN([C@H](C)CO)C(=O)c2cc(-c3ccccc3F)cnc2O[C@H]1CN(C)Cc1cccc(C(=O)O)c1,.,-2,.,.,9
CN(C)C(=O)c1cccc(-c2cnc3c(NC=O)cc(-c4cccc(C(F)(F)F)c4)cn23)c1,.,13,34,63*,16
C=C(C)C(O)CC/C(C)=C/Cc1c(O)ccc(C(=O)/C=C/c2ccc(O)cc2)c1O (configuration not stated),-12,29,65*,34,17
COc1ccc(NC(=O)Nc2ccc3c(c2)C(=O)N([C@H](C)CO)C[C@@H](C)[C@H](CN(C)Cc2ccccc2)OCCCC[C@@H](C)O3)cc1,.,5,.,.,-5
O=C(NC(=S)Nc1ccc2ncccc2c1)c1ccccc1,-16,-54,64*,-4,-30
N#Cc1cc2cc3c(cc2nc1SCC(=O)N1CCOCC1)OCCO3,37,57*,76*,97*,22
C[C@H](CO)N1C[C@H](C)[C@@H](CN(C)C(=O)c2ccccc2F)Oc2cc(-c3ccccc3)ccc2S1(=O)=O,.,11,.,.,3
CCCCCc1ccc(OCCOCCn2c[n+](C)c3ccccc32)c(CCCCC)c1,20,.,52*,89*,.
O=C(NCC[C@H]1CC[C@H](NS(=O)(=O)c2cccc(F)c2)[C@H](CO)O1)C1CCC1,.,1,.,.,-1
